Experimental data reported in PubChem BioAssay AID1559 (National Center for Advancing Translational Sciences (NCATS), 2009).
Results filed as inconclusive are left out. The source made the active and inactive calls. Calls come from the whole dose curve; as a rule, active = well fitted curve in the direction sought with a large enough effect; inconclusive = small, poorly fitted or top-dose-only effect, or another doubt; inactive = no such curve, though single readings can be large or run the other way.

Target: Microtubule-associated protein tau (Homo sapiens) (UniProt P10636)
Test: Confirmation Concentration-Response Assay for Inhibitors of Tau Fibril Formation, Fluorescence Polarization
Settings: recombinant tau K18 P301L (four-repeat tau fragment) heparin fibrillization, Alexa594 FP; series mostly up to 57.1 µM; activity change, negative = inhibition: at the top concentration
Description: NIH Molecular Libraries Probe Production Network [MLPCN] NIH Chemical Genomics Center [NCGC] MLPCN Grant: X01 MH083262-01 Assay Provider: Carlo Ballatore, University of Pennsylvania NCGC Assay Overview: The microtubule-associated protein tau is an abundant protein in the axons of neurons that stabilizes microtubules. With its ability to modulate microtubule dynamics, tau contributes directly or indirectly, to key structural and regulatory cellular functions. Particularly important is the influence tau exerts on axonal transport, which allows signaling molecules, trophic factors and other essential cellular constituents to travel along the axons. Under pathological conditions, tau becomes sequestered into insoluble aggregates called neurofibrillary tangles. This phenomenon is believed to have pathological consequences by promoting axonal transport deficits that ultimately lead to synaptic dysfunction and neuronal loss. To identify inhibitors of tau aggregation, a heparin-induced tau fibril formation assay was used that employed a recombinantly expressed fragment of tau, K18 (Q242-E372), bearing a P301L mutation (Gustke et al. 1994; Hong et al. 1998). […] Gustke, N., B. Trinczek, et al. (1994). "Domains of tau protein and interactions with microtubules." Biochemistry 33(32): 9511-22. Hong, M., V. Zhukareva, et al. (1998). "Mutation-specific functional impairments in distinct tau isoforms of hereditary FTDP-17." Science 282(5395): 1914-7. Li, W. and V. M. Lee (2006). "Characterization of two VQIXXK motifs for tau fibrillization in vitro." Biochemistry 45(51): 15692-701. von Bergen, M., S. Barghorn, et al. (2001). "Mutations of tau protein in frontotemporal dementia promote aggregation of paired helical filaments by enhancing local beta-structure." J Biol Chem 276(51): 48165-74.
For screening, 2 uL/well human K18 P301L (15 uM unlabeled and 0.24 uM Alexa 594-labeled tau final concentrations) in reagent buffer (100 mM sodium acetate pH 7) was dispensed into black solid 1536-well plates (Grenier) using a solenoid-based dispenser. Following transfer of 23 nL compound or DMSO vehicle by a pin tool, 2 uL/well heparin (20 uM final concentration) in reagent buffer was added and the plate centrifuged 15 s at 1000 RPM. Plates were incubated 6 hr at 37 C and then 1 uL/well ThT (30 uM final concentration) was added. After a 1 hr ambient incubation, the plates were read by an Envision (Perkin Elmer) to monitor Alexa 594 FP (555 nm excitation and 632 nm emission). Keywords: NIH Roadmap, MLPCN, MLI, MLSMR, NCGC, qHTS, tau, tauopathies, Alzheimer's disease, fibril, neurodegeneration, aggregation

Sequence of Microtubule-associated protein tau (Homo sapiens) (P10636 561-689 P618L limits assumed): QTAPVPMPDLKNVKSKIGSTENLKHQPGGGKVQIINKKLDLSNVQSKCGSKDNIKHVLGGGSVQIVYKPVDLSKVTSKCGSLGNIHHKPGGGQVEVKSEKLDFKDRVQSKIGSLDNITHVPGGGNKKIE

Activity change, negative = inhibition, inactive:
CCOC(=O)c1ccc(-n2nc(C(=O)OCC)c3csc(N)c3c2=O)cc1 -19.3%, Cc1ccc(NC(=O)N2CCN(c3ccccn3)CC2)cc1 -9.65% [at 100 µM], CN(c1ccccc1)S(=O)(=O)c1nnc(NC(=O)COc2ccccc2)s1 -3.1% [at 100 µM], Cc1ccc(SCc2cc(=O)n(C)[nH]2)cc1 -3.6% [at 100 µM], Cn1sc(NC(=O)c2ccccc2)nc1=O -3.96%, CCOC(=O)c1nn(-c2ccc(C)c(C)c2)c(=O)c2c(N)scc12 -29.4%, CCOC(=O)c1nn(-c2ccccc2)c(=O)c2c(NC(=O)c3ccccc3)scc12 -5.82%, CCOC(=O)c1nn(-c2ccc(OC)cc2)c(=O)c2c(NC(=O)Cc3ccccc3)scc12 2.38%, CN1CCc2sc(NC(=O)Cc3ccccc3)c(C(=O)Nc3ccc(Cl)cc3)c2C1 23%, CC1CCc2c(sc(NC(=O)Cc3ccccc3)c2C(=O)Nc2ccc(Cl)cc2)C1 (configuration not stated) -21%, O=C(Cc1ccccc1)Nc1sc2c(c1C(=O)Nc1ccc(Cl)cc1)CCOC2 -15.8%, COc1ccc2c(c1)c(CC(=O)Nc1ccc(C(C)=O)cc1)c(C)n2C(=O)c1ccc(Cl)cc1 -10.6% [at 100 µM], CCOC(=O)c1c(N)sc2c1CCOC2 -6.49%, O=C(Nc1ccccc1)Nc1ccccc1 -2.15% [at 100 µM], COc1cccc(/C=C2/SC(=S)N(CC(=O)Nc3nnc(C)s3)C2=O)c1 -24.6%, COc1c(Cl)cccc1NC(=O)c1c(NC(=O)Cc2ccccc2)sc2c1CCCC2 4.04%, CC(C)c1ccc(NS(=O)(=O)c2ccc3[nH]cc(C(=O)NCCc4ccccc4)c(=O)c3c2)cc1 -17.1% [at 100 µM], COC(=O)C1CCc2sc(NC(=O)Cc3ccccc3)c(C(=O)Nc3ccc(Cl)cc3)c21 (configuration not stated) 2.38%, Cc1ccc(NCc2cc3cc4c(cc3n(CC(=O)Nc3ccc(C)cc3)c2=O)OCCO4)cc1 -7.5% [at 100 µM], Cc1ccc(N(C)S(=O)(=O)c2nnc(NC(=O)C3CCCCC3)s2)cc1 -6% [at 100 µM], CCN(c1ccccc1)S(=O)(=O)c1nnc(NC(=O)C(C)(C)C)s1 -5.3% [at 100 µM], O=C(Nc1nc2ccc(S(=O)(=O)N3CCCC3)cc2s1)c1ccc(F)cc1 -4.75% [at 100 µM], O=C(Cc1ccccc1)Nc1sc2c(c1C(=O)Nc1ccc(Cl)cc1)CCCC2 0.795%, CCOC(=O)c1nn(-c2ccccc2)c(=O)c(C#N)c1C -3.79%, Cn1[nH]c(CSc2ccc(Cl)cc2)cc1=O -3.05% [at 100 µM]

Potency, active:
O=C(NCCCO)Nc1ccc2nc(-c3ccco3)c(-c3ccco3)nc2c1 7.94 µM, O=S(=O)(c1ccc2nc(-c3ccco3)c(-c3ccco3)nc2c1)N1CCOCC1 7.94 µM
